According to PubChem BioAssay (NCI):
The panel holds about 83,000 compounds, 20% with a hit somewhere; the sample as a whole holds those more often.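 Note: values are percent growth. 100 is the growth of untreated cells, values between 100 and 0 indicate rising inhibition; between -100 and 0 indicates cell death.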 Activity calls are given as the source filed them. How the source made its calls: active means growth percent below 10; inactive means the rest.

What was measured:
Experiment in all cases: NCI-60 one-dose screen, 48 h (100 = growth as untreated, 0 = no growth, -100 = all killed)
Details in all cases: 10 µM unless noted
DU-145 prostate = tested on: DU-145 prostate
K-562 leukemia = tested on: K-562 leukemia
MALME-3M melanoma = tested on: MALME-3M melanoma
MDA-MB-231 breast = tested on: MDA-MB-231 breast
RXF 393 renal = tested on: RXF 393 renal
SF-268 CNS = tested on: SF-268 CNS
SF-295 CNS = tested on: SF-295 CNS
SF-539 CNS = tested on: SF-539 CNS
UACC-257 melanoma = tested on: UACC-257 melanoma
M14 melanoma = tested on: M14 melanoma
HCT-15 colon = tested on: HCT-15 colon
HT29 colon = tested on: HT29 colon
SNB-75 CNS = tested on: SNB-75 CNS
SNB-19 CNS = tested on: SNB-19 CNS
U251 CNS = tested on: U251 CNS
PC-3 prostate = tested on: PC-3 prostate
SK-MEL-5 melanoma = tested on: SK-MEL-5 melanoma
UACC-62 melanoma = tested on: UACC-62 melanoma
LOX IMVI melanoma = tested on: LOX IMVI melanoma
SK-MEL-28 melanoma = tested on: SK-MEL-28 melanoma

Measured: growth

COc1cc2oc(-c3cccc(C(=O)Nc4ccc(Cl)cc4)c3)cc(=O)c2c(O)c1OC
inactive: DU-145 prostate 62.9% | K-562 leukemia 69.4% | MALME-3M melanoma 68.4% | MDA-MB-231 breast 55.8% | RXF 393 renal 41.3% | SF-268 CNS 28.6% | SF-295 CNS 52% | SF-539 CNS 55% | UACC-257 melanoma 83.2% | M14 melanoma 69.8% | HCT-15 colon 70.2% | HT29 colon 66.2% | SNB-75 CNS 24.4% | SNB-19 CNS 28.4% | U251 CNS 23% | PC-3 prostate 55.1% | SK-MEL-5 melanoma 58.7% | UACC-62 melanoma 42.7% | LOX IMVI melanoma 69.8% | SK-MEL-28 melanoma 67.8%

C=C1C(=O)O[C@H]2[C@H]1CC/C(COC(=O)NCCc1c[nH]c3ccc(OC)cc13)=C\CC[C@@]1(C)O[C@@H]21
inactive: DU-145 prostate 10.6% | MDA-MB-231 breast 39.1% | SF-268 CNS 60.1% | SF-295 CNS 86.2% | UACC-257 melanoma 30.6% | M14 melanoma 14.1% | SNB-75 CNS 55.5% | SNB-19 CNS 51.6% | U251 CNS 35.5% | PC-3 prostate 54.7% | SK-MEL-5 melanoma 64.7% | UACC-62 melanoma 21.6%
active: K-562 leukemia 3.56% | MALME-3M melanoma -37.2% | RXF 393 renal -81.7% | SF-539 CNS -24.7% | HCT-15 colon -54.7% | HT29 colon -15.2% | LOX IMVI melanoma -22.4% | SK-MEL-28 melanoma -10.8%

CN[C@@H](C)C(=O)N[C@H]1CCS[C@H]2CC(C)(C)[C@@H](C(=O)N[C@H]3c4ccccc4C[C@H]3OCC#CC#CCO[C@@H]3Cc4ccccc4[C@@H]3NC(=O)[C@H]3N4C(=O)[C@@H](NC(=O)[C@H](C)NC)CCS[C@H]4CC3(C)C)N2C1=O
inactive: DU-145 prostate 101% | K-562 leukemia 100% | SF-268 CNS 124% | SF-295 CNS 86.8% | UACC-257 melanoma 101% | M14 melanoma 103% | HCT-15 colon 109% | HT29 colon 112% | SNB-75 CNS 16.5% | SNB-19 CNS 97.1% | U251 CNS 100% | PC-3 prostate 102% | SK-MEL-5 melanoma 66.2% | UACC-62 melanoma 102% | LOX IMVI melanoma 69.7% | SK-MEL-28 melanoma 107%
active: MALME-3M melanoma -42.8% | MDA-MB-231 breast -51.2% | RXF 393 renal 2.22% | SF-539 CNS -43.6%

CN(C)CC(O)c1ccc(/C=C/c2ccc(Cl)cc2)cc1 (stereo not given)
inactive: MALME-3M melanoma 21.9% | SNB-19 CNS 32.1%
active: DU-145 prostate -88.8% | K-562 leukemia -47.6% | MDA-MB-231 breast -82.3% | RXF 393 renal 8.01% | SF-268 CNS -52.4% | SF-295 CNS -48.2% | SF-539 CNS -67.6% | UACC-257 melanoma -81.2% | M14 melanoma -34.8% | HCT-15 colon -51.7% | HT29 colon -69.5% | SNB-75 CNS -24.8% | U251 CNS -94% | PC-3 prostate -30.3% | SK-MEL-5 melanoma -91.5% | UACC-62 melanoma -79% | LOX IMVI melanoma -54.2% | SK-MEL-28 melanoma -88.2%

C/C(=N\NC(=O)CSc1nc2ccccc2c(=O)n1CCc1ccc(S(N)(=O)=O)cc1)c1ccccn1
inactive: DU-145 prostate 44.1% | K-562 leukemia 25.2% | MALME-3M melanoma 36.5% | MDA-MB-231 breast 27.4% | RXF 393 renal 52.8% | SF-268 CNS 34.3% | SF-295 CNS 13.4% | SF-539 CNS 29.8% | UACC-257 melanoma 45.9% | M14 melanoma 17.6% | HCT-15 colon 26.8% | HT29 colon 31.5% | SNB-75 CNS 74.5% | SNB-19 CNS 46.6% | U251 CNS 31.8% | PC-3 prostate 50.7% | SK-MEL-5 melanoma 24.9% | UACC-62 melanoma 19.5% | LOX IMVI melanoma 13.8% | SK-MEL-28 melanoma 37.6%

Cc1cc2nc3c4cc(C=O)ccc4n(CCN(C)C)c3nc2cc1C
active: DU-145 prostate 0.0752% | K-562 leukemia 5.5% | MALME-3M melanoma -3.12% | HCT-15 colon 2.81% | HT29 colon 6.7% | SK-MEL-5 melanoma 6.63% | LOX IMVI melanoma -40.5%
inactive: MDA-MB-231 breast 24% | RXF 393 renal 19.4% | SF-268 CNS 37.3% | SF-295 CNS 17.1% | SF-539 CNS 21% | UACC-257 melanoma 11.4% | M14 melanoma 15.8% | SNB-75 CNS 28.2% | SNB-19 CNS 28.1% | U251 CNS 16.8% | PC-3 prostate 15.5% | UACC-62 melanoma 21.5% | SK-MEL-28 melanoma 37.1%

O=C(Nc1cccc(C(=O)N2CCc3ccc(Cl)cc32)c1)c1ccco1
active: SNB-75 CNS 0.916%
inactive: DU-145 prostate 67.8% | K-562 leukemia 13.9% | MALME-3M melanoma 40.9% | MDA-MB-231 breast 44.9% | RXF 393 renal 39.9% | SF-268 CNS 55.9% | SF-295 CNS 30.8% | SF-539 CNS 26.8% | UACC-257 melanoma 52.2% | M14 melanoma 18.2% | HCT-15 colon 24.2% | HT29 colon 15.9% | SNB-19 CNS 37.6% | U251 CNS 36.7% | PC-3 prostate 69.7% | SK-MEL-5 melanoma 24.3% | UACC-62 melanoma 36.3% | LOX IMVI melanoma 35.9% | SK-MEL-28 melanoma 59.9%

O=C(Cn1c[n+](CC(=O)c2ccc(-c3ccccc3)cc2)c2ccccc21)Nc1cccc2cccnc12
active: MALME-3M melanoma 8.16% | MDA-MB-231 breast -7.75% | HT29 colon 7.47% | SNB-75 CNS -6.7% | SNB-19 CNS 7.73% | SK-MEL-5 melanoma -35.1% | UACC-62 melanoma -32.3% | LOX IMVI melanoma -45.5%
inactive: DU-145 prostate 36.9% | K-562 leukemia 12.6% | RXF 393 renal 83.7% | SF-268 CNS 20.3% | SF-295 CNS 78.1% | SF-539 CNS 23.6% | UACC-257 melanoma 10.1% | M14 melanoma 28.1% | HCT-15 colon 95.9% | U251 CNS 20.6% | PC-3 prostate 12.9% | SK-MEL-28 melanoma 21.2%

CCOC(=O)c1cc(C(=O)c2ccc(OC)cc2)n2ccc(/C=C/c3cc[n+](CC(=O)c4ccc(OC)cc4)cc3)cc12
active: K-562 leukemia -15.2%
inactive: DU-145 prostate 75% | MALME-3M melanoma 92.1% | MDA-MB-231 breast 72.1% | RXF 393 renal 99.9% | SF-268 CNS 94.5% | SF-295 CNS 104% | SF-539 CNS 92.9% | UACC-257 melanoma 111% | M14 melanoma 75.4% | HCT-15 colon 85.9% | HT29 colon 16.5% | SNB-75 CNS 57.9% | SNB-19 CNS 31.3% | U251 CNS 53.5% | PC-3 prostate 64.1% | SK-MEL-5 melanoma 87.8% | UACC-62 melanoma 99.5% | LOX IMVI melanoma 25.4% | SK-MEL-28 melanoma 103%

COc1cc2c(=O)n(CCCN(C)C)c3c4cc5c(cc4ccc3c2cc1OC)OCO5
inactive: DU-145 prostate 63.5% | K-562 leukemia 56.3% | MALME-3M melanoma 67.8% | MDA-MB-231 breast 67% | RXF 393 renal 45.3% | SF-268 CNS 50.4% | SF-295 CNS 42.5% | SF-539 CNS 46.2% | UACC-257 melanoma 93.1% | M14 melanoma 66.6% | HCT-15 colon 52.1% | HT29 colon 30.5% | SNB-75 CNS 90.2% | SNB-19 CNS 52.6% | U251 CNS 55.8% | PC-3 prostate 50.8% | SK-MEL-5 melanoma 71% | UACC-62 melanoma 59.4% | LOX IMVI melanoma 36.3% | SK-MEL-28 melanoma 87.2%

c1ccc2c(-c3c[nH]c4ccccc34)c3c(cc2c1)[nH]c1ccccc13
inactive: DU-145 prostate 93.7% | K-562 leukemia 25.1% | MALME-3M melanoma 78.9% | MDA-MB-231 breast 71.6% | RXF 393 renal 33.5% | SF-268 CNS 66.7% | SF-295 CNS 85.4% | SF-539 CNS 59% | UACC-257 melanoma 77.6% | M14 melanoma 39.2% | HCT-15 colon 47% | HT29 colon 72.5% | SNB-75 CNS 38.4% | SNB-19 CNS 90.9% | U251 CNS 70.1% | PC-3 prostate 69.9% | SK-MEL-5 melanoma 67.3% | UACC-62 melanoma 68.3% | LOX IMVI melanoma 60.1% | SK-MEL-28 melanoma 75.3%

CC(=O)O[C@@H]1C2CCC3C(CC[C@@]4(C)C3CC[C@@H]4C(C)N(C)C)[C@@]2(C)CC[C@@H]1NC(=O)C=C(C)C (stereo not given in full)
inactive: DU-145 prostate 51.4% | SNB-75 CNS 12% | SNB-19 CNS 65.6% | U251 CNS 14.9% | PC-3 prostate 10.5%
active: K-562 leukemia 2.24% | MALME-3M melanoma -59.4% | MDA-MB-231 breast -10.3% | RXF 393 renal -51.5% | SF-268 CNS -23.4% | SF-295 CNS -15.3% | SF-539 CNS -52.7% | UACC-257 melanoma -40.9% | M14 melanoma -44.4% | HCT-15 colon -58.1% | HT29 colon -39.5% | SK-MEL-5 melanoma -93.1% | UACC-62 melanoma -49.9% | LOX IMVI melanoma -43.5% | SK-MEL-28 melanoma -91.7%

Nc1n[nH]c2cccc(C#Cc3cccc(C(=O)Nc4cc(CN5CCOCC5)cc(C(F)(F)F)c4)c3)c12
active: K-562 leukemia 4.98% | MALME-3M melanoma 0.564% | SF-539 CNS 8.6% | M14 melanoma 6.89% | LOX IMVI melanoma 7.72%
inactive: DU-145 prostate 58.9% | MDA-MB-231 breast 19.6% | RXF 393 renal 24% | SF-268 CNS 41.9% | SF-295 CNS 54.6% | UACC-257 melanoma 33% | HCT-15 colon 31.8% | HT29 colon 18% | SNB-75 CNS 44.1% | SNB-19 CNS 66.7% | U251 CNS 51% | PC-3 prostate 36.9% | SK-MEL-5 melanoma 29% | UACC-62 melanoma 11.7% | SK-MEL-28 melanoma 14.6%

COc1cc2oc(-c3cccc(C(=O)Nc4ccccc4)c3)cc(=O)c2c(O)c1OC
inactive: DU-145 prostate 65.6% | K-562 leukemia 97.1% | MALME-3M melanoma 64.5% | MDA-MB-231 breast 76.3% | RXF 393 renal 56.5% | SF-268 CNS 37% | SF-295 CNS 70% | SF-539 CNS 19.4% | UACC-257 melanoma 84.3% | M14 melanoma 83.7% | HCT-15 colon 92.8% | HT29 colon 54.2% | SNB-75 CNS 21.8% | SNB-19 CNS 57.7% | U251 CNS 36.9% | PC-3 prostate 71% | SK-MEL-5 melanoma 71.7% | UACC-62 melanoma 38.9% | LOX IMVI melanoma 88.1% | SK-MEL-28 melanoma 87.4%
